Compound activity (PubChem)
KB-V1 cytotox – kills drug-selected multidrug resistant KB-V1 cells; KB-V1 MDR cells viability, CellTiter-Glo, 72 h; Potency, µM (highest dose often 46.1 µM), hits mostly cytotoxic; 400,000 compounds, 3.4% hits; AID 1347076; further: potency means the concentration at half of the fitted maximal effect; on the % scale 0 is the no-effect control and ±100 the full control effect; nearly all actives have a fitted effect of over 60% in size
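Compound-treated KB-V1 multidrug-resistant cells, 72 h, 37 degrees C; viability by CellTiter-Glo. Fitted qHTS curves give the values.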
S-ASM inh – blocks human secretory acid sphingomyelinase; Potency, µM (highest dose often 57.5 µM), without a hit: at the highest dose activity change, negative = inhibition, actives largely listed as inhibitors; 340,000 compounds, 0.006% hits; placental ASM, HMU-PC fluorogenic substrate, 60 min; AID 504937; P17405; further: potency means the concentration at half of the fitted maximal effect
Target sequence (P17405 47-631 limits assumed): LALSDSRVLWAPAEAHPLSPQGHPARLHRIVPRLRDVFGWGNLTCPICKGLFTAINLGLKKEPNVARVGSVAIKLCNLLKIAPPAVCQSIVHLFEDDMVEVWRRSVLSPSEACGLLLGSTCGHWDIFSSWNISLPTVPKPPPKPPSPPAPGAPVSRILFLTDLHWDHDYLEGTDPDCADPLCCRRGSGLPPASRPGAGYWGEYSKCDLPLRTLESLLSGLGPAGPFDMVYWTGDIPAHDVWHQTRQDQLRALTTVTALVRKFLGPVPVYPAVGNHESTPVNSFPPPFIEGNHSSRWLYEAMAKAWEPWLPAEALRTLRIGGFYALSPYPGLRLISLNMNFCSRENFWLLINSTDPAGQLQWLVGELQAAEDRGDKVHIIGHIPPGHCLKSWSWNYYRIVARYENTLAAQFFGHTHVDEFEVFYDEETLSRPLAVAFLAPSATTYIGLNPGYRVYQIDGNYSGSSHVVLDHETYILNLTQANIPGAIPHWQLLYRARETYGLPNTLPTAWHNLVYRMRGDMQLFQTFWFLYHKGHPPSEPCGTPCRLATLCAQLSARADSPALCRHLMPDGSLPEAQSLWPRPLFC
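Fluorogenic HMU-PC substrate (9 uM final) is turned over by placental ASM in 60 min at 37 C after a 10 min compound preincubation. Reaction ended by alkaline stop (pH 10), with fluorescence read at 386/447 nm.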
SW480 rerep – inducers of DNA re-replication in SW480 colon cancer cells. 340,000 compounds, 1.8% hits. Potency, µM (doses to about 46.1 µM), inactives show at the top dose re-replication activation, most hits filed as activators. AID 624297. SW480 DNA re-replication, Hoechst DNA content imaging, 48 h; further: potency means the concentration at half of the fitted maximal effect; % of control where 0% means no effect; nearly all actives have a fitted effect of over 55% in size
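Cells (250 per well) received 23 nL compound or DMSO by pin tool and were kept 48 hr at 37 C, 5% CO2. Nuclei were then stained with Hoechst for 40 min and scanned for DNA content.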
KB-3-1 tox – KB-3-1 parental cell cytotoxicity; KB-3-1 viability, CellTiter-Glo ATP luminescence, 72 h; Potency, µM (highest dose often 46.1 µM), actives largely listed as cytotoxic; 400,000 compounds, 1.4% hits; further: potency means the concentration at half of the fitted maximal effect; on the % scale 0 is the no-effect control and ±100 the full control effect; nearly all actives have a fitted effect of over 60% in size
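Screening of KB-3-1 cells (DMEM, 10% FBS, phenol-red free) ran from lowest to highest compound concentration; after 72 h at 37 °C viability was read luminescently and curves fitted.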
MCF10A rerep – DNA re-replication induction in MCF 10a cells. MCF 10A DNA re-replication, Hoechst nuclear intensity, 48 h. Potency, µM (highest dose often 46.1 µM), for inactives: at the top dose activity, positive = re-replication, actives largely listed as activators. 350,000 compounds, 2.9% hits. AID 624296; further: potency means the concentration at half of the fitted maximal effect; % of control where 0% means no effect; nearly all actives have a fitted effect of over 50% in size
Giardia kill – kills Giardia lamblia; Giardia lamblia trophozoite viability; activity change, % at 7.66 µM, hits read low; 340,000 compounds, 0.15% hits; in the data active means activity change below about -80%; inconclusive means between about -30% and that limit;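 further: parasites exposed to compound for two days anaerobically before the ATP read; on the % scale 0 is the no-effect control and ±100 the full control effect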
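Giardia lamblia trophozoites (100 cells/well) were incubated with compounds for 48 h at 37 deg C under anaerobic conditions. Viability was read as ATP content by one-step luminescence after 15-30 min at room temperature.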
Numbers without * were called inactive; [ ] = another dose, or the depositor's remark. Most compounds without a hit are left out; they make up all but 6.9% or so of the library. Unless noted, the call rests on the fitted dose curve; in most records, active means well fitted curve in the direction sought with a large enough effect; inconclusive means small, poorly fitted or top-dose-only effect, or another doubt; inactive means no such curve, though single readings can be large; an effect the other way counts as inactive or inconclusive.

How did c1ccc2c(c1)CCN(c1ncnc3nc[nH]c13)C2 do in these assays?
KB-V1 cytotox: inactive; S-ASM inh: 4%; SW480 rerep: 0%; KB-3-1 tox: inconclusive; MCF10A rerep: 1%; Giardia kill: 9

Results for Cc1ccc(-n2cc(CNCCCn3cccn3)c(-c3cccc(C)c3)n2)cc1 ?
KB-V1 cytotox: inconclusive; S-ASM inh: 1%; SW480 rerep: 11%; KB-3-1 tox: inconclusive; MCF10A rerep: inconclusive; Giardia kill: 11

How did Cc1ccc(S(=O)(=O)c2nc(S(=O)(=O)c3ccccc3)sc2N2CCN(CCO)CC2)cc1 do in these assays?
KB-V1 cytotox: inconclusive; S-ASM inh: -1%; SW480 rerep: -1%; KB-3-1 tox: 21µM*; MCF10A rerep: 17%; Giardia kill: -3

How did O=C(Nc1nc(-c2ccccn2)cs1)c1ccc(Br)s1 do in these assays?
KB-V1 cytotox: 1.3µM*; S-ASM inh: -8%; SW480 rerep: 2.1µM*; KB-3-1 tox: inactive; MCF10A rerep: 26µM*; Giardia kill: -2

Results for COc1ccc(OC)c(C2=NOC(C(=O)NCc3cccs3)C2)c1 (configuration not stated) ?
KB-V1 cytotox: inconclusive; S-ASM inh: -2%; SW480 rerep: inconclusive; KB-3-1 tox: 21µM*; MCF10A rerep: inconclusive; Giardia kill: 17

Results for COc1ccc(C)cc1S(=O)(=O)N(C)CC(=O)N1CCCC1 ?
KB-V1 cytotox: inactive; S-ASM inh: 6%; SW480 rerep: 2.3µM*; KB-3-1 tox: inactive; MCF10A rerep: 2%; Giardia kill: -19

Results for O=C(CC(SCCO)c1ccc(F)cc1)c1ccco1 (configuration not stated) ?
KB-V1 cytotox: inactive; S-ASM inh: 1%; SW480 rerep: inconclusive; KB-3-1 tox: inactive; MCF10A rerep: 21µM*; Giardia kill: -6

What do the screens show for `O=C(NN=C1CCCC1)c1[nH]c2ccc(Cl)cc2c1-c1ccccc1`?
KB-V1 cytotox: inconclusive; S-ASM inh: inconclusive; SW480 rerep: inconclusive; KB-3-1 tox: inactive; MCF10A rerep: 2.9µM*; Giardia kill: -6

What do the screens show for `CCc1ccc(NC(=S)N2CCC(NC(=O)c3ccccc3OC)CC2)cc1`?
KB-V1 cytotox: inactive; S-ASM inh: -10%; SW480 rerep: -3%; KB-3-1 tox: inactive; MCF10A rerep: 16%; Giardia kill: 11

How did COc1ccc(CCNC(=O)c2cnc3ccccc3n2)cc1 do in these assays?
KB-V1 cytotox: inactive; S-ASM inh: -5%; SW480 rerep: -6%; KB-3-1 tox: inactive; MCF10A rerep: -3%; Giardia kill: 4

How did C=CCn1c(=O)n(C2OC(CO)C(O)C2O)c2nc(N)[nH]c(=O)c21 (configuration not stated) do in these assays?
SW480 rerep: 1%; MCF10A rerep: 3%

Results for CCOc1ccc(NC(=O)Cn2c(=O)c(CNc3ccc(CC)cc3)cc3cc4c(cc32)OCO4)cc1 ?
KB-V1 cytotox: inactive; KB-3-1 tox: inactive

What do the screens show for `Cc1ccccc1-n1nc2c(c1NC(=O)c1ccc(Br)o1)CSC2`?
KB-V1 cytotox: 13µM*; S-ASM inh: -1%; SW480 rerep: 5%; KB-3-1 tox: inactive; MCF10A rerep: 23%; Giardia kill: 3

How did O=c1c2ccccc2nnn1CSc1nc2ccccc2[nH]1 do in these assays?
KB-V1 cytotox: inactive; S-ASM inh: 1%; SW480 rerep: 0%; KB-3-1 tox: inactive; MCF10A rerep: inconclusive; Giardia kill: -1

What do the screens show for `Cc1cc(NC(=O)CN2CCN(S(=O)(=O)c3ccc(Cl)cc3)CC2)no1`?
KB-V1 cytotox: 16µM*; S-ASM inh: -3%; SW480 rerep: 2%; KB-3-1 tox: inactive; MCF10A rerep: -4%; Giardia kill: 10

Results for Cc1ccc(C(=O)N(CN2CCCC2=O)c2ccc(F)cc2)cc1C ?
KB-V1 cytotox: 18µM*; S-ASM inh: 1%; SW480 rerep: -13%; KB-3-1 tox: inactive; MCF10A rerep: 3%; Giardia kill: 0

Results for O=C1/C(=C\c2c(NCCOCCO)nc3ccccn3c2=O)SC(=S)N1Cc1ccco1 ?
KB-V1 cytotox: inconclusive; S-ASM inh: 0%; SW480 rerep: -35%[1.84 µM]; KB-3-1 tox: inactive; MCF10A rerep: 9.2µM*; Giardia kill: -15

What do the screens show for `COc1ccccc1CCNC(=O)C(=O)NCC(c1ccco1)S(=O)(=O)c1cccs1` (configuration not stated)?
KB-V1 cytotox: inconclusive; KB-3-1 tox: inactive

How did NC(c1csc(NC(=O)Nc2cccc(Cl)c2)n1)C1CCCCC1 (configuration not stated) do in these assays?
KB-V1 cytotox: inactive; KB-3-1 tox: inconclusive

Results for CNCc1nc(-c2ccc[nH]2)c2cc(Cl)ccc2n1 ?
KB-V1 cytotox: inconclusive; KB-3-1 tox: inactive

How did COc1cccc(Nc2ncccc2C(=O)Nc2ccccc2)c1 do in these assays?
KB-V1 cytotox: inactive; S-ASM inh: -16%; SW480 rerep: inconclusive; KB-3-1 tox: inactive; MCF10A rerep: 23µM*; Giardia kill: -1

How did CC(C)(C)OC(=O)COc1cc(O)c2c(=O)cc(-c3ccccc3)oc2c1 do in these assays?
KB-V1 cytotox: inactive; S-ASM inh: -11%; SW480 rerep: inconclusive; KB-3-1 tox: inactive; MCF10A rerep: 7%; Giardia kill: -16

How did CC(C)[C@H](NS(=O)(=O)c1ccccc1)C(=O)OCc1cc([N+](=O)[O-])cc2c1OCOC2 do in these assays?
KB-V1 cytotox: inactive; S-ASM inh: -3%; SW480 rerep: 2%; KB-3-1 tox: inactive; MCF10A rerep: 2%; Giardia kill: -2

What do the screens show for `COc1ccccc1N1CCN(C(=O)c2oc3ccccc3c2NC(=O)C(C)Oc2ccccc2)CC1` (configuration not stated)?
KB-V1 cytotox: inactive; KB-3-1 tox: inconclusive

How did COc1ccc(C(C(=O)NC2CCCC2)N(C(=O)CNC(=O)c2ccco2)c2cccnc2)cc1 (configuration not stated) do in these assays?
KB-V1 cytotox: inactive; S-ASM inh: 0%; SW480 rerep: -5%; KB-3-1 tox: inactive; MCF10A rerep: -5%; Giardia kill: -1

Results for CCCCOc1ccc(Br)cc1/C(C)=N/NC1=NCCN1 ?
KB-V1 cytotox: 5.8µM*; S-ASM inh: 1%; SW480 rerep: inconclusive; KB-3-1 tox: 4.1µM*; MCF10A rerep: 10µM*; Giardia kill: 25

Results for CCOC(=O)C(C)(C)N(Cc1ccc(C)cc1)S(=O)(=O)c1ccc(Cl)c([N+](=O)[O-])c1 ?
KB-V1 cytotox: inactive; S-ASM inh: 1%; SW480 rerep: inconclusive; KB-3-1 tox: inactive; MCF10A rerep: 12µM*; Giardia kill: -5

What do the screens show for `Cc1nc(-c2ccc(C)c(N3CCN(C(=O)Nc4ccc(Br)cc4)CC3)c2)no1`?
KB-V1 cytotox: inactive; KB-3-1 tox: inactive

Results for COc1ccc(F)cc1C(=O)C1CCCN(Cc2cn(C)c3ccccc23)C1 (configuration not stated) ?
KB-V1 cytotox: inactive; S-ASM inh: -1%; SW480 rerep: 15µM*; KB-3-1 tox: inactive; MCF10A rerep: 9.2µM*; Giardia kill: 20
